Screening data: PubChem BioAssay, National Center for Advancing Translational Sciences (NCATS)
Only some compounds are listed: those with a hit (about 4.6% of all), similar ones and a draw of the others.
D1 potentiator: Potentiators of Human D1 Dopamine Receptor: qHTS | potentiation, % at 10 µM | AID 504651, 2011 | D(1A) dopamine receptor (Homo sapiens), P21728 | HEK293 TREx D1 cells, calcium flux, dopamine EC20 potentiation | hit rate 0.036% among 360,000; in the data active = potentiation above about 30%; also: 0% is about no effect
Target sequence (P21728 whole entry, looked up): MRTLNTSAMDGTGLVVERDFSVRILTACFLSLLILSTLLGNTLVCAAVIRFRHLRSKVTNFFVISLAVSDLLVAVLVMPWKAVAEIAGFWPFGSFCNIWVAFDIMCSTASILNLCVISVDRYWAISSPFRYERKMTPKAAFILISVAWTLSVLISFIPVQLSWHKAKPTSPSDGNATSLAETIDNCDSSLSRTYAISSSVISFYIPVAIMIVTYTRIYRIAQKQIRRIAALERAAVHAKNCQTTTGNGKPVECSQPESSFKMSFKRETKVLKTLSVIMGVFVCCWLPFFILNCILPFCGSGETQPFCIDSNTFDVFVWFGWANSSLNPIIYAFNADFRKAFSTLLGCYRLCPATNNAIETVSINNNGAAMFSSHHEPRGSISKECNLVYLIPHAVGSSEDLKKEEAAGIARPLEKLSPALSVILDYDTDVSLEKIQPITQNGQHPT
D1 ag: Allosteric Agonists of the Human D1 Dopamine Receptor: qHTS; D(1A) dopamine receptor (Homo sapiens), P21728; activation, % at 2 µM; HEK293 T-REx D1 cells, calcium flux, agonist mode; hit rate 1% among 360,000; also: 0% is about no effect
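Inducible HEK293 T-REx D1 cells, force-coupled to calcium signalling, were plated at 4000 cells/well with tetracycline and held overnight at 30 C. After no-wash calcium dye loading, compound-evoked calcium rise over 180 s flagged agonists.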
D1 antagonist: Antagonist of Human D 1 Dopamine Receptor: qHTS. D(1A) dopamine receptor (Homo sapiens), P21728. HEK293 TREx D1 cells, calcium flux, dopamine EC80; hits give low values. activity change, negative = inhibition, % at 10 µM. hit rate 3.2% among 360,000; in the data active = activity change below about -30%; also: % is scaled to controls: 0 for no effect and ±100 for the full control effect
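After overnight tetracycline induction at 30 C, force-coupled D1 HEK293 cells took up a no-wash calcium dye at room temperature. Compounds were added and monitored 180 s, and the response to EC80 dopamine was then recorded.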
TRHR enhancer: qHTS for Small Molecule Agonists and Allosteric Enhancers of Human TRH Receptor: Primary Screen for Enhancers | enhancement, % at 2 µM | TRHR cells, fluo-8 calcium fluorescence, EC20 TRH enhancement | hit rate 0.66% among 360,000; in the data active = enhancement above about 30%; also: 0% is about no effect
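Enhancer read-out: after compound pinning and an initial kinetic agonist-mode read, an EC20 of TRH (10 nM final) was injected and fluo-8 calcium signal (Ex 480/Em 530) followed at 1 s/cycle for 100 cycles in TRHR-expressing cells.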
TRHR agonist: qHTS for Small Molecule Agonists and Allosteric Enhancers of Human TRH Receptor: Primary Screen for Agonists | TRHR cells, calcium flux fluo-8, FDSS agonist mode | activation, % at 2 µM | hit rate 0.18% among 360,000 | AID 493084, 2011; also: 0% is about no effect
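TRHR-expressing cells loaded with fluo-8 calcium dye; 23 nL library compound pin-transferred, kinetic FDSS fluorescence (Ex 480/Em 530) recorded about 180 s for agonist-induced calcium release, before a 10 nM TRH EC20 addition for potentiator mode.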
The depositor's hits bear a star; · = not tested or not shown; ! = a repeat was not active. Rule as the data show it, unless noted: active = activation above about 30%; inactive = the rest.

SMILES | D1 potentiator | D1 ag | D1 antagonist | TRHR enhancer | TRHR agonist
Cc1ccccc1Cn1cccc(C(=O)Nc2cc(Cl)ccc2C#N)c1=O | -4 | 5 | -7 | -3 | 0
Clc1ccc2c(c1)C(c1ccccc1Cl)=NCc1nnc(N3CCN(CCOc4ccccc4)CC3)n1-2 | -10 | 39* | -22 | 13 | -1
CN(C)C1(CNC(=O)c2ccc(NS(=O)(=O)c3ccc(Cl)c(Cl)c3)cc2)CCCCC1 | -6 | 2 | 22 | -4 | 0
CCN1C(=O)NC(=O)/C(=C\c2cn(CC(=O)N3CCCCC3C)c3ccccc23)C1=O (stereo not given) | -1 | 11 | -30* | -19 | 3
CCCCc1ccc(NC(=O)c2cccn(Cc3ccc(Cl)cc3)c2=O)cc1 | -1 | 4 | 12 | 2 | 1
CN1CC[C@@]23CCCC[C@@H]2[C@@H]1Cc1ccc(O)cc13 | -3 | 7 | -32* | -3 | -1
CN1[C@@H]2CC[C@H]1CC(OC1c3ccccc3CCc3ccccc31)C2 (stereo not given in full) | 3 | 44* | -43* | 2 | -1
COc1cccc(C(=O)C2CCCN(Cc3ccc4nonc4c3)C2)c1 (stereo not given) | 0 | 2 | -9 | 19 | 0
O=C1NC(=O)C(=C/C=C/c2coc3ccc(Br)cc3c2=O)C(=O)N1 | -2 | 83* | 1 | 10 | 41*
COC(=O)C1=C(c2ccc(Cl)c(C(F)(F)F)c2)C[C@@H]2CC[C@H]1N2C(=O)N1CCCC1 | -1 | 0 | -42* | -14 | 0
Cc1cccc(-n2c(O)c(/C=C3/C(c4ccccc4)=Nc4ccccc43)c(=O)[nH]c2=O)c1 | -4 | 6 | -21 | -5 | 2
N=C1SCC(=O)N1Cc1ccccc1 | -4 | 3 | -31* | -6 | 0
Cc1cccc(N2CCc3c2nc2ccccc2c3N)c1 | -9 | 6 | -32*! | 4 | 1
NCCc1ccc(OCc2ccccc2)c(OCc2ccccc2)c1 | -2 | 34* | 11 | 2 | 4
O=P(CCl)(Nc1ccccc1)C(Cl)(Cl)Cl (stereo not given) | 1 | 0 | -41* | -4 | 0
CN1CCN(Cc2ccc3ccccc3c2)CC1 | -2 | 8 | 2 | -7 | 0
O=C(Nc1ccc(Br)cc1C(=O)c1ccccc1Cl)c1ccccc1F | -3 | 2 | -11 | -3 | 0
CCOc1ccc(CN(CCc2ccc3c(c2)OCO3)Cc2ccc(OC)c(Br)c2)cc1 | -2 | 9 | -21 | -10 | 1
CCCOc1ccc(C2SCC(=O)Nc3c2c(C)nn3-c2cccc(C)c2)cc1OC (stereo not given) | 6 | -1 | 4 | -7 | -1
Cc1ccc(S(=O)(=O)N(c2cc(Cl)c(O)c(Cl)c2)P(=O)(OC(C)C)OC(C)C)cc1 | -13 | 0 | -33* | 2 | 0
COC(=O)C1=C(c2ccc(Cl)c(C(F)(F)F)c2)C[C@@H]2CC[C@H]1N2C(=O)N1CCOCC1 | -2 | 0 | -4 | -8 | 1
O=C(Nc1ccc2c(c1)OCO2)c1cccn(Cc2cccc([N+](=O)[O-])c2)c1=O | -2 | -4 | · | 1 | 0
COc1ccc(CN2CCCC(C(=O)c3ccc(Cl)cc3)C2)c(OC)c1 (stereo not given) | -1 | 11 | -35* | 5 | 1
O=c1c2ccccc2nc(/C=C\c2cccc(Br)c2)n1-c1ccc(O)cc1 | -1 | 5 | 8 | 3 | 1
C=CCN1C(=O)/C(=C/c2ccc(N3CCOCC3)o2)C(=O)NC1=S | -2 | 119* | -1 | -4 | -1
SMILES | D1 potentiator | D1 ag | D1 antagonist | TRHR enhancer | TRHR agonist
O=C1NC(=O)C(=Cc2ccc(OCC(=O)N3CCOCC3)cc2)C(=O)N1 | 0 | 3 | -37* | 6 | -3
Cc1cccc2sc(NC(=O)c3cccn(Cc4ccccc4)c3=O)nc12 | 2 | 4 | · | -6 | 1
O=C(Nc1ccon1)c1cccn(Cc2cccc([N+](=O)[O-])c2)c1=O | -1 | 3 | · | 13 | -1
COC(=O)C1=C(c2cccc(OCc3ccccc3)c2)C[C@@H]2CC[C@H]1N2C(=O)NCc1ccc(OC)cc1 | 41* | 3 | 5 | 1 | 1
FCCN(CCF)c1cccc(Cl)c1 | 4 | 0 | -34* | 5 | -1
CCCc1ccc(OCC(=O)Nc2ccc(Cl)cc2C(=O)c2ccccc2)cc1 | 5 | 2 | -4 | 5 | -1
CCC(=NCCCN(CC)CC)c1c(O)n(-c2ccccc2)c(=O)[nH]c1=O | -2 | 1 | -33* | -2 | 0
CCN(CC)c1ccc(CNCCc2ccc(F)cc2)cc1 | 1 | 64* | 4 | 1 | 1
CCCCCSc1cc(OC)c(CCN)cc1OC | 1 | 31* | 6 | 13 | 2
COc1ccc(OCC(=O)N2CCN(Cc3cc(=O)n4nc(-c5ccccc5C)sc4n3)CC2)cc1 | -3 | 0 | -4 | 4 | -1
C/C(=N\N1CCCCCC1)c1c(O)n(-c2ccc(Cl)cc2)c(=O)[nH]c1=O | -4 | 3 | 0 | 7 | -1
O=C(COC(=O)Cc1ccccc1)NC12CC3CC(CC(C3)C1)C2 | 0 | -1 | 10 | -2 | 0
COC(=O)C1=C(c2cccc(OCc3ccccc3)c2)C[C@@H]2CC[C@H]1N2C(=O)NCc1ccccc1C(F)(F)F | -3 | 4 | -1 | 34* | 1
Cc1ccc(-n2c(/C=C/c3cccs3)nc3ccccc3c2=O)cc1C | 2 | 2 | -6 | -16 | 0
CCn1c(CN2CCN(C)CC2)nc2ccccc21 | -2 | 1 | 8 | -2 | 0
Cc1ccc2c(c1)C1CN(C)CCC1N2C(=O)CCCN1C(=O)c2cccc3cccc(c23)C1=O (stereo not given) | -16 | 1 | -49* | 6 | 0
O=C(Nc1ccc(Cl)cc1C(=O)c1ccccc1)c1ccco1 | -5 | 5 | -33* | -6 | 0
C/C(=N\N=C(N)N)c1ccccc1 | -17 | 1 | -38* | -3 | 1
